Drawing on PubChem BioAssay (NCI), this text covers growth for eight compounds.

About 83,000 compounds went through this panel and 20% of them were active in at least one assay; those are over-represented in the sample as a whole.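 Activity criterion: percent growth below 10, measured after cells in 96-well plates were exposed to a single compound concentration for 48 hours.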 A number with no mark means an inactive call. Calls of active or inactive are those of the source.

Among the test systems are HCT-15 colon; HT29 colon; SNB-75 CNS; SNB-19 CNS; U251 CNS; PC-3 prostate; SK-MEL-5 melanoma; UACC-62 melanoma; LOX IMVI melanoma; SK-MEL-28 melanoma; SK-MEL-2 melanoma; EKVX NSCLC; SN12C renal; UO-31 renal; TK-10 renal; ACHN renal; CAKI-1 renal; A498 renal; CCRF-CEM leukemia; MOLT-4 leukemia.
Common to all, as to experiment: NCI-60 one-dose screen, 48 h (100 = growth as untreated, 0 = no growth, -100 = all killed)
Holding throughout (settings): 10 µM unless noted

With `N#Cc1cccc(F)c1`, the growth is 97.8% with HCT-15 colon; 104% in the assay with HT29 colon; 127% with SNB-75 CNS; 94.4% with SNB-19 CNS; 110% with U251 CNS; 102% in the assay on PC-3 prostate. Moreover, the growth was 107% in the assay with SK-MEL-5 melanoma; 102% in the assay with UACC-62 melanoma; 107% in the assay with LOX IMVI melanoma; 117% in the assay on SK-MEL-28 melanoma; 103% with SK-MEL-2 melanoma; 113% in the assay on EKVX NSCLC. Moreover, the growth was 99.2% with SN12C renal; 84.9% in the assay with UO-31 renal; 106% in the assay with TK-10 renal; 95.6% with ACHN renal; 94.6% in the assay with CAKI-1 renal; 129% in the assay with A498 renal. Also, the growth with CCRF-CEM leukemia is 104%; with MOLT-4 leukemia, 107%.
In the case of `COc1cc(CNC(=O)/C=C/C=C/c2ccc3c(c2)OCO3)ccc1OCc1cn(-c2ccc(C)c(C)c2)nn1`, the growth with HCT-15 colon was 81.3%; in the assay on HT29 colon, 91.6%; in the assay with SNB-75 CNS it was 88.4%; in the assay on SNB-19 CNS it was 79.5%; in the assay with U251 CNS, 86.3%; in the assay with PC-3 prostate, 75.1%. For the same compound, the growth with SK-MEL-5 melanoma is 81.7%; in the assay on UACC-62 melanoma, 56.9%; in the assay on LOX IMVI melanoma, 88.1%; in the assay on SK-MEL-28 melanoma it was 54.1%; in the assay on SK-MEL-2 melanoma it was 93.5%; in the assay on EKVX NSCLC, 94.1%. In addition, the growth with SN12C renal is 84.9%; in the assay on UO-31 renal, 99.8%; with TK-10 renal, 120%; with ACHN renal, 81.3%; with CAKI-1 renal, 54.4%; with A498 renal, 80.3%. For the same compound, the growth in the assay with CCRF-CEM leukemia is 95.7%; in the assay with MOLT-4 leukemia, 96.2%.
Consider `CC1=Nc2cnc(Nc3ccc(OCCN4CCCC4)cc3)nc2Nc2ccccc21`, for which the growth with HCT-15 colon is 33.9%; with HT29 colon, 60.9%; in the assay on SNB-75 CNS, 20.1%; in the assay with SNB-19 CNS, 91.1%; with U251 CNS it was 80.9%; with PC-3 prostate it was 61.7%. The growth in the assay with SK-MEL-5 melanoma is 71.6%; in the assay on UACC-62 melanoma, 84.3%; with LOX IMVI melanoma, 52.2%; in the assay on SK-MEL-28 melanoma, 94%; in the assay with SK-MEL-2 melanoma, 55.9%; in the assay on EKVX NSCLC, 75.1%. Moreover, the growth in the assay with SN12C renal was 61.1%; with UO-31 renal, 17.3%; with TK-10 renal it was 63.6%; in the assay with ACHN renal it was 28.7%; with CAKI-1 renal it was 20.9%; in the assay with A498 renal, -7.76% (active). The results for the growth in the assay with CCRF-CEM leukemia and in the assay with MOLT-4 leukemia were 86.3% and 34.5%, respectively.
Consider `O=C(O)CCCN1C(=O)/C(=C/C(Cl)=C/c2ccccc2)SC1=S`, for which the growth is -54.3% (active) in the assay with HCT-15 colon; 7.49% (active) in the assay with HT29 colon; 35.9% in the assay with SNB-75 CNS; 37.4% in the assay with SNB-19 CNS; 21% in the assay on U251 CNS; 36.5% in the assay with PC-3 prostate. The growth in the assay on SK-MEL-5 melanoma was 38.4%; in the assay on UACC-62 melanoma, 10.1%; with LOX IMVI melanoma it was -55.5% (active); with SK-MEL-28 melanoma, 7.4% (active); with SK-MEL-2 melanoma, 59.3%; with EKVX NSCLC it was 40.2%. Moreover, the growth in the assay with SN12C renal was -6.97% (active); with UO-31 renal, -46% (active); in the assay on TK-10 renal, 30.3%; with ACHN renal, -93.1% (active); in the assay with CAKI-1 renal, 24.2%; in the assay on A498 renal it was 87.5%. Moreover, the growth was 2.55% (active) in the assay on CCRF-CEM leukemia and 9.65% (active) with MOLT-4 leukemia.
As for `Clc1ccc(Nc2nnc(COc3ccccc3)c3ccccc23)cc1`, the growth with HCT-15 colon was 4.45% (active); with HT29 colon, 1.32% (active); with SNB-75 CNS it was 13.1%; in the assay with SNB-19 CNS, 22%; with U251 CNS it was -12.7% (active); with PC-3 prostate, -0.2% (active). The growth in the assay on SK-MEL-5 melanoma is -96.1% (active); with UACC-62 melanoma, -27.7% (active); in the assay with LOX IMVI melanoma, -62% (active); in the assay on SK-MEL-28 melanoma, 4.73% (active); with SK-MEL-2 melanoma it was -26.5% (active); in the assay with EKVX NSCLC, 6.53% (active). In addition, the growth in the assay on SN12C renal is 17%; in the assay on UO-31 renal it was -12.3% (active); in the assay with TK-10 renal, -17.5% (active); in the assay on ACHN renal, 3.37% (active); in the assay on CAKI-1 renal it was 15.4%; in the assay with A498 renal it was -17.3% (active). Also, the growth with CCRF-CEM leukemia is 1.06% (active); with MOLT-4 leukemia, -32.6% (active).
For `C[C@@H]1CCC[C@H]1CC(N)C(=O)O` (stereo not given in full), the growth in the assay on HCT-15 colon is 90.6%; with HT29 colon, 116%; in the assay with SNB-75 CNS, 103%; in the assay with SNB-19 CNS, 117%; in the assay on U251 CNS, 114%; in the assay on PC-3 prostate it was 96.8%. Also, the growth in the assay on SK-MEL-5 melanoma is 98.5%; in the assay with UACC-62 melanoma, 116%; in the assay on LOX IMVI melanoma, 91.3%; in the assay with SK-MEL-28 melanoma it was 108%; in the assay on SK-MEL-2 melanoma, 132%; with EKVX NSCLC it was 98.4%. For the same compound, the growth in the assay on SN12C renal was 114%; in the assay with UO-31 renal it was 99%; in the assay with TK-10 renal, 130%; with ACHN renal, 99.5%; in the assay with CAKI-1 renal, -76.8% (active); in the assay on A498 renal it was 97.9%. Also, the growth was 104% with CCRF-CEM leukemia and 114% with MOLT-4 leukemia.
As for `C=C(C)[C@@H]1CC[C@]2(C(=O)NCC#CCN3CCN(C)CC3)CC[C@]3(C)[C@H](CC[C@@H]4[C@@](C)(CCC#N)[C@H](C(=C)C)CC[C@]43C)[C@@H]12`, the growth with HCT-15 colon is 20%; in the assay with HT29 colon, -12.7% (active); in the assay on SNB-75 CNS, 64.7%; in the assay on SNB-19 CNS, 78.2%; with U251 CNS, 45.3%; in the assay on PC-3 prostate it was 35.5%. Further, the growth with SK-MEL-5 melanoma is 64.6%; in the assay on UACC-62 melanoma, -8.49% (active); in the assay with LOX IMVI melanoma, 10.4%; with SK-MEL-28 melanoma it was 78.1%; with SK-MEL-2 melanoma, 91.8%; in the assay with EKVX NSCLC, 52.1%. In addition, the growth is 69.2% in the assay with SN12C renal; 51.6% in the assay with UO-31 renal; 80.4% with TK-10 renal; 70.8% with ACHN renal; 57.7% in the assay with CAKI-1 renal; 57.5% in the assay with A498 renal. The growth was 51.3% with CCRF-CEM leukemia and 10.9% in the assay with MOLT-4 leukemia.
Take `COCCn1c(-c2csc(-c3cn(C)c4ccc(OC)cc34)n2)cc2cccnc21`: the growth is 7.45% (active) in the assay with HCT-15 colon; 5% (active) with HT29 colon; 72.4% in the assay with SNB-75 CNS; 85.3% in the assay on SNB-19 CNS; 48.4% with U251 CNS; 19.2% in the assay on PC-3 prostate. Besides, the growth with SK-MEL-5 melanoma is 65.2%; with UACC-62 melanoma, 82.1%; in the assay on LOX IMVI melanoma it was -22.6% (active); in the assay on SK-MEL-28 melanoma, 85.1%; with SK-MEL-2 melanoma it was 54%; with EKVX NSCLC, 58.5%. The growth is 80.2% in the assay on SN12C renal; 54.9% in the assay with UO-31 renal; 43.6% in the assay with TK-10 renal; 70.9% in the assay on ACHN renal; 74.8% with CAKI-1 renal; 60.8% in the assay with A498 renal. In addition, the growth in the assay on CCRF-CEM leukemia was 41.3%; in the assay on MOLT-4 leukemia, 54.4%.
